Assay [1] can be described thus: qHTS assay for small molecule agonists of the p53 signaling pathway (AID 651631; calls by dose curve; further: nearly all actives have a fitted effect of over 15% in size; further: potency means the concentration at half of the fitted maximal effect). Put shortly: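 HCT-116 p53RE-bla reporter line, 16 h compound treatment at 37 °C, then fluorescence after 2 h with B/G FRET substrate.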
A general note: In qHTS, concentration-response curves come from the screen itself.

Assay [2] is described as follows: qHTS assay for small molecules that induce genotoxicity in human embryonic kidney cells expressing luciferase-tagged ATAD5 (AID 651632). Further: nearly all actives have a fitted effect of over 15% in size. Further: potency means the concentration at half of the fitted maximal effect. The gist of the method:
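Luminescent reporter readout, HEK293T ATAD5-luc line: 16 hr drug exposure (37C, 5% CO2) followed by Amplite, 30 min RT.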

Assay [3] can be described thus: qHTS assay for small molecule agonists of the p53 signaling pathway - cell viability (AID 651633; calls by dose curve;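 further: p53RE-bla HCT reporter cells with a stable beta-lactamase p53 reporter; series mostly up to about 83 µM; nearly all actives have a fitted effect of over 30% in size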). Put shortly: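 p53RE-bla cells were treated with compound for 16 hours at 37 C. Cytotoxicity was then measured as CellTiter-Glo luminescence after 30 min at room temperature.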
Assay [4] is described as follows: qHTS assay for small molecules that induce genotoxicity in human embryonic kidney cells expressing luciferase-tagged ATAD5 - cell viability (AID 651634; calls by dose curve; further: nearly all actives have a fitted effect of over 25% in size; further: potency means the concentration at half of the fitted maximal effect). The gist of the method: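 Viability read: CellTiter-Fluor fluorescence, 30 min at 37C. Cells: HEK293T, luciferase-tagged ATAD5. Exposure: 15.5 hr, 37C, 5% CO2, compound or DMSO vehicle.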
Assay [5] in a line: qHTS assay for small molecule disruptors of the mitochondrial membrane potential - cell viability (AID 720634; calls by dose curve;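 further: human HepG2 liver cancer cells; series mostly up to about 83 µM; nearly all actives have a fitted effect of over 20% in size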). The gist of the method: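 HepG2, 1 hr compound, 37 C. ATP luminescence via CellTiter-Glo, 30 min RT, same well as m-MPI.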
Assay [6] in a line: qHTS assay to test for compound auto fluorescence at 590 nm (red) in HepG2 cells (AID 720674). The gist of the method:
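Fluorescence at 590 nm emission following 540 nm excitation was recorded from HepG2 wells one hour after compound transfer, with DMSO-only wells as vehicle and Rose Bengal sodium equivalency as the scale.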

Assay [7] can be described thus: qHTS assay to test for compound auto fluorescence at 535 nm (green) in HepG2 cells (AID 720675).
Assay [8] can be described thus: qHTS assay to test for compound auto fluorescence at 460 nm (blue) in HEK293 cells (AID 720678). The gist of the method: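 HEK293, 2,000 cells/well, 10% dialyzed FBS; attach 4-5 hr 37C; pin compound or DMSO; o/n 37C/5% CO2; fluorescence 405/460 nm; triamterene-equivalent units.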
The nature of assay [9]: qHTS assay to test for compound auto fluorescence at 590 nm (red) in HEK293 cells (AID 720679). Put shortly: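 Intensity at 540nm excitation and 590nm emission is reported as Rose Bengal sodium-equivalent autofluorescence. Measurements followed overnight exposure (37C, 5% CO2) of HEK293 cells, 2,000 per well, to 23 nL compound.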
Assay [10] is described as follows: qHTS assay to test for compound auto fluorescence at 535 nm (green) in HEK293 cells (AID 720680).
Assay [11] is described as follows: qHTS assay to test for compound auto fluorescence at 460 nm (blue) in HEK293 cell free culture (AID 720681). The gist of the method: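 Compounds were added to cell-free DMEM with 10% FBS and fluorescence read directly. The blue channel used 405 nm excitation and 460 nm emission, with triamterene as the reference fluorophore.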
Assay [12] can be described thus: qHTS assay to test for compound auto fluorescence at 535 nm (green) in HEK293 cell free culture (AID 720682). The gist of the method:
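Steps: dispense DMEM/10% FBS into empty wells; pin in compound or DMSO; measure fluorescence at 485/535 nm. Values are fluorescein equivalents.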

The nature of assay [13]: qHTS assay to test for compound auto fluorescence at 590 nm (red) in HEK293 cell free culture (AID 720683). The gist of the method:
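Cell-free wells of DMEM with 10% FBS received compound, and intrinsic fluorescence was read at excitation/emission 540/590 nm. Values expressed as equivalence to Rose Bengal sodium.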

Assay [14] can be described thus: qHTS assay to test for compound auto fluorescence at 590 nm (red) in HepG2 cell free culture (AID 720684). Put shortly:
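Compound was pinned into wells holding MEM with 10% FBS and no cells, and red fluorescence was read at Ex/Em 540/590 nm. Signal is expressed as auto fluorescence equivalency relative to Rose Bengal sodium.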

Assay [15] can be described thus: qHTS assay to test for compound auto fluorescence at 460 nm (blue) in HepG2 cell free culture (AID 720685). Put shortly:
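Compound (23 nL) or DMSO pinned into cell-free MEM with 10% FBS; blue fluorescence read at 405/460 nm excitation/emission, expressed as auto-fluorescence equivalency to triamterene.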

The nature of assay [16]: qHTS assay to test for compound auto fluorescence at 535 nm (green) in HepG2 cell free culture (AID 720686).
Assay [17] in a line: qHTS assay to test for compound auto fluorescence at 460 nm (blue) in HepG2 cells (AID 720687). Put shortly: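 HepG2 cells in MEM with 10% FBS, attached overnight at 37 C, were exposed to compound or DMSO for 1 hr at 37 C, 5% CO2. Blue fluorescence was read at 405/460 nm, with triamterene as reference fluorophore.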
The target in assay [18] is Glucocorticoid receptor (Homo sapiens) (UniProt P04150). Kind of assay: qHTS assay to identify small molecule agonists of the glucocorticoid receptor (GR) signaling pathway (AID 720691; active means well fitted activation curve with a large enough effect in the signal ratio in the repeat runs, not every such curve was filed as active; the % refers to the signal ratio). Put shortly:
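qHTS in GR-bla HeLa cells: 4 h settling at 37 C/5% CO2, 18 h compound incubation at 37 C, 2 h LiveBLAzer B/G FRET substrate at room temperature, fluorescence intensity measured.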

Assay [19] in a line: qHTS assay for small molecule disruptors of the mitochondrial membrane potential (AID 720635). The gist of the method:
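HepG2 cells exposed to compound 1 hr at 37C, then Mito-MPS dye 30 min. Ratio read of aggregate (540/590 nm) versus monomer (490/535 nm) fluorescence.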

Assay [20] deals with Glucocorticoid receptor (Homo sapiens) (UniProt P04150). Kind of assay: qHTS assay to identify small molecule antagonists of the glucocorticoid receptor (GR) signaling pathway (AID 720692; active means well fitted inhibition curve with a large enough effect in the signal ratio in the repeat runs, not every such curve was filed as active; the % refers to the signal ratio). The gist of the method:
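Inhibition of glucocorticoid signalling is measured in HeLa cells with a GRE-controlled beta-lactamase reporter; cells are co-treated with compound and 5 nM dexamethasone (final) for 18 h before FRET substrate readout.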

Values without a mark were called inactive. Results filed as inconclusive are left out. Activity calls are given as the source filed them. Unless noted, the call rests on the fitted dose curve; in most records, active means well fitted curve in the direction sought with a large enough effect in the repeat runs; inconclusive means weak or mixed curves; inactive means no such curve, though single readings can be large; an effect the other way counts as inactive or inconclusive.

These results are taken from PubChem BioAssay (Tox21).
On the % scale 0 is the no-effect control and ±100 the full control effect.

Glucocorticoid receptor (Homo sapiens), sequence (P04150 whole entry, looked up): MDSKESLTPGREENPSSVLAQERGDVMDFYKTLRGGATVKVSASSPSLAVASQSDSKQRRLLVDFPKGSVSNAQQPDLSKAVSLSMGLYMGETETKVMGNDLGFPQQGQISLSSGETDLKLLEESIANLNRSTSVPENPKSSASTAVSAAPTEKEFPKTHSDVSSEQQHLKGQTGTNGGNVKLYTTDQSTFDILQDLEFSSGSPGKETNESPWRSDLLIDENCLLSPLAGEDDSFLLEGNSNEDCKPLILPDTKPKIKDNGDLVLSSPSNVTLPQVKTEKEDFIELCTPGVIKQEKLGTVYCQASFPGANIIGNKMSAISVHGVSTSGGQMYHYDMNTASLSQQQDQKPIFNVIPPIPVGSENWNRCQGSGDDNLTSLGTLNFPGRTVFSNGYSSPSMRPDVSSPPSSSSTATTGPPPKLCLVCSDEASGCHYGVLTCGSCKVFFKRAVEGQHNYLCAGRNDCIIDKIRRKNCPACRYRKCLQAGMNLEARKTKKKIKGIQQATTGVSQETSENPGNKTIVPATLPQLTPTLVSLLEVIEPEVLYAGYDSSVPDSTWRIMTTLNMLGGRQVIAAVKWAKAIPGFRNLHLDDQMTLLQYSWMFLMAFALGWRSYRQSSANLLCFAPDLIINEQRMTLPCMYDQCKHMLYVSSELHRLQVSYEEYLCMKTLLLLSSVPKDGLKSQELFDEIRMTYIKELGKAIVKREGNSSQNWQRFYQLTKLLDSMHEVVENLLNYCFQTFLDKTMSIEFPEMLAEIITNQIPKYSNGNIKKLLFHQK

For the molecule `Cc1cccc(OCCOc2cccc(C)c2)c1`, the Potency entry in [1], in assay [2], in assay [3], in assay [4], in [5] and in [8] was “inactive” each time. Also, the Potency result in [11], in [15], in [17] and in assay [18] was “inactive” each time. Also, the molecule was classed as inactive in assay [6], in [7], in [9], in assay [10], in assay [12] and in [13]. In addition, the call in assay [14] and in assay [16] was inactive.
Regarding `O=[N+]([O-])c1cc[n+]([O-])cc1`, the Potency entry in assay [1], in assay [2], in assay [3], in assay [4], in assay [5] and in assay [19] was “inactive” in each case. Further, the Potency entry in assay [8], in [15], in assay [17] and in [18] was “inactive” each time. Besides, the call in assay [7], in assay [9], in [10], in assay [12], in [13] and in [14] was inactive. The molecule was called inactive in assay [16].
With `CC(=O)c1ccc2c(c1)[C@H](NC(=O)c1ccc(F)cc1)[C@@H](O)C(C)(C)O2`, the Potency entry in [1], in assay [2], in assay [3], in assay [4], in assay [5] and in assay [8] was “inactive” each time. Also, the Potency entry in assay [11], in assay [15] and in assay [18] was “inactive” throughout. In addition, the call in assay [6], in assay [7], in [9], in [10], in assay [12] and in [13] was inactive. Further, the molecule was classed as inactive in assay [14] and in assay [16].
`CN(C)CCCOc1nn(Cc2ccccc2)c2ccccc12`: the Potency result in assay [1], in [2], in [3], in assay [4], in assay [5] and in assay [18] was “inactive” in each case. Besides, in assay [20], the Potency entry was “inactive”. For the same molecule, the fluorescence, relative to Rose Bengal in assay [6] was -0.438% [at 18.6 µM]. Moreover, the fluorescence, % of fluorescein control in assay [7] is -0.0147% [at 18.6 µM]; in [16] it was 0.0194% [at 18.6 µM]. In addition, the fluorescence, % of triamterene in assay [8] was -0.0099% [at 18.6 µM]. The fluorescence, % of fluorescent control is 0.312% [at 18.6 µM] in [9]; -0.101% [at 18.6 µM] in assay [11]; 0.117% [at 18.6 µM] in assay [13]; -0.0147% [at 18.6 µM] in assay [15]; -0.0064% [at 18.6 µM] in assay [17]. The fluorescence, % of fluorescein in [10] is 0.0226% [at 18.6 µM]. Further, the activity change in [12] was -0.0035% [at 18.6 µM]. Moreover, the fluorescence, % of Rose Bengal in assay [14] is -0.0465% [at 18.6 µM].
Consider `CCCOc1ccc2nc(NC(=O)OC)[nH]c2c1`, for which the Potency is 298 nM (active) in assay [1], 1680 nM (active) in assay [2] and 150 nM (active) in [4]. Moreover, the Potency result in assay [3], in assay [5], in assay [19], in assay [8], in assay [11] and in assay [15] was “inactive” each time. Also, the Potency entry in [17] is “inactive”. Further, the result in assay [6], in assay [7], in [12], in [13], in assay [14] and in [16] was inactive.
With `C=CCCCCCC`, the Potency result in assay [1], in assay [2], in assay [3], in assay [4], in assay [5] and in [19] was “inactive” in each case. The Potency result in assay [8], in [11], in [15], in assay [17], in assay [18] and in [20] was “inactive” in each case. Also, the molecule was classed as inactive in assay [7], in [9], in assay [10], in assay [12], in [13] and in assay [16].
`CCN(CC)CCc1nc(-c2ccccc2)no1`: the Potency entry in assay [1], in [2], in assay [3], in assay [4], in [5] and in assay [19] was “inactive” in each case. The Potency result in [18] and in assay [20] was “inactive” throughout. In addition, in assay [6], the fluorescence, relative to Rose Bengal is 0.351% [at 18.6 µM]. Besides, the figures for the fluorescence, % of fluorescein control in assay [7] and in assay [16] were 0.0159% [at 18.6 µM] and -0.0688% [at 18.6 µM], respectively. The fluorescence, % of fluorescent control is 0.0464% [at 18.6 µM] in assay [9]; -0.0186% [at 18.6 µM] in assay [11]; -0.0001% [at 18.6 µM] in assay [13]; -0.0109% [at 18.6 µM] in [15]; -0.0362% [at 18.6 µM] in assay [17]. Also, in assay [10], the fluorescence, % of fluorescein is -0.143% [at 18.6 µM]. The activity change in assay [12] was 0.0186% [at 18.6 µM]. Also, the fluorescence, % of Rose Bengal in assay [14] is 0.0837% [at 18.6 µM].
